# Results as given in the supplement of paper PMC4466140.
# Key:
# Assay in all cases: SPOT peptide array binding signal intensity (averaged, normalized) (arbitrary units (background-subtracted, floor 0; scale differs between SH3 domains)); higher = stronger binding of the SH3 domain to the peptide
# [1] = target: AgAbp1
# How it was run: (§1)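 GST-fused SH3 domains from four yeast species were expressed in E. coli BL21(DE3), purified on glutathione Sepharose and incubated at 10 μg/ml overnight at 4°C in TBS-based blocking buffer on cellulose membranes carrying synthetic 15-mer peptides, with cysteines replaced by serines. Bound protein was detected with anti-GST antibody, an HRP anti-mouse secondary and luminol, then imaged and quantified with Genespotter. Binding signal is the normalized, background-subtracted spot intensity averaged over replicates, in arbitrary units that differ between domains.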
# [2] = target: AgBbc1
# How it was run: as §1
# [3] = target: AgBem1-D1
# How it was run: as §1
# [4] = target: AgBzz1-D1
# How it was run: as §1
# [5] = target: AgBzz1-D2
# How it was run: as §1
# [6] = target: AgCyk3
# How it was run: as §1
# [7] = target: AgFus1
# How it was run: as §1
# [8] = target: AgHof1
# How it was run: as §1
# [9] = target: AgHse1
# How it was run: as §1
# [10] = target: AgLsb1
# How it was run: as §1
# [11] = target: AgLsb4
# How it was run: as §1
# [12] = target: AgMyo5
# How it was run: as §1
# [13] = target: AgNbp2
# How it was run: as §1
# [14] = target: AgRvs167
# How it was run: as §1
# [15] = target: AgSho1
# How it was run: as §1
# [16] = target: AgSla1-D1-D2
# How it was run: as §1
# [17] = target: AgSla1-D3
# How it was run: as §1
# [18] = target: CaAbp1-D1
# How it was run: as §1
# [19] = target: CaAbp1-D2
# How it was run: as §1
# [20] = target: CaBbc1
# How it was run: as §1
# [21] = target: CaBem1-D1
# How it was run: as §1
# [22] = target: CaBzz1-D1
# How it was run: as §1
# [23] = target: CaBzz1-D2
# How it was run: as §1
# [24] = target: CaCyk3
# How it was run: as §1
# [25] = target: CaFus1
# How it was run: as §1
# [26] = target: CaHof1
# How it was run: as §1
# [27] = target: CaHse1
# How it was run: as §1
# [28] = target: CaLsb1
# How it was run: as §1
# [29] = target: CaLsb4
# How it was run: as §1
# [30] = target: CaMyo5
# How it was run: as §1
# [31] = target: CaNbp2
# How it was run: as §1
# [32] = target: CaRvs167
# How it was run: as §1
# [33] = target: CaRvs167-3
# How it was run: as §1
# [34] = target: CaSho1
# How it was run: as §1
# [35] = target: CaSla1-D1-D2
# How it was run: as §1
# [36] = target: CaSla1-D3
# How it was run: as §1
# [37] = target: ScAbp1
# How it was run: as §1
binder,measurement,setting,value
TPEIPPPLPPKIMVH,SPOT peptide array binding signal intensity,[1],≤ 0
same,SPOT peptide array binding signal intensity,[2],≤ 0
same,SPOT peptide array binding signal intensity,[3],≤ 0
same,SPOT peptide array binding signal intensity,[4],≤ 0
same,SPOT peptide array binding signal intensity,[5],4.5
same,SPOT peptide array binding signal intensity,[6],≤ 0
same,SPOT peptide array binding signal intensity,[7],≤ 0
same,SPOT peptide array binding signal intensity,[8],631
same,SPOT peptide array binding signal intensity,[9],822
same,SPOT peptide array binding signal intensity,[10],≤ 0
same,SPOT peptide array binding signal intensity,[11],232
same,SPOT peptide array binding signal intensity,[12],496
same,SPOT peptide array binding signal intensity,[13],≤ 0
same,SPOT peptide array binding signal intensity,[14],9.33
same,SPOT peptide array binding signal intensity,[15],66
same,SPOT peptide array binding signal intensity,[16],≤ 0
same,SPOT peptide array binding signal intensity,[17],≤ 0
same,SPOT peptide array binding signal intensity,[18],6.5
same,SPOT peptide array binding signal intensity,[19],≤ 0
same,SPOT peptide array binding signal intensity,[20],≤ 0
same,SPOT peptide array binding signal intensity,[21],≤ 0
same,SPOT peptide array binding signal intensity,[22],≤ 0
same,SPOT peptide array binding signal intensity,[23],≤ 0
same,SPOT peptide array binding signal intensity,[24],≤ 0
same,SPOT peptide array binding signal intensity,[25],74
same,SPOT peptide array binding signal intensity,[26],20.5
same,SPOT peptide array binding signal intensity,[27],3420
same,SPOT peptide array binding signal intensity,[28],≤ 0
same,SPOT peptide array binding signal intensity,[29],1090
same,SPOT peptide array binding signal intensity,[30],25.5
same,SPOT peptide array binding signal intensity,[31],9
same,SPOT peptide array binding signal intensity,[32],29.8
same,SPOT peptide array binding signal intensity,[33],≤ 0
same,SPOT peptide array binding signal intensity,[34],124
same,SPOT peptide array binding signal intensity,[35],≤ 0
same,SPOT peptide array binding signal intensity,[36],≤ 0
same,SPOT peptide array binding signal intensity,[37],≤ 0
